An excerpt weighted towards active compounds, which were near 3.8% of everything screened.
TGFb inhibitor = inhibitors of TGF-b signaling. HepG2 CAGA-GFP TGF-b/SMAD3 reporter, GFP fluorescence, 18 h; TGF-beta stimulated, 500 pg/mL final. Potency, µM (doses to about 46.1 µM), inactives show top-dose activity, negative = inhibition, hits mostly inhibitors. 410,000 compounds, 1.2% hits. AID 588855; further: on the % scale 0 is the no-effect control and ±100 the full control effect; nearly all actives have a fitted effect of over 65% in size
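Cell-based qHTS in HEPG2 carrying a CAGA-GFP Smad reporter; compounds added before 500 pg/mL final TGF-beta, 18 h incubation at 37 degrees C, GFP fluorescence quantified per cell by imaging cytometry.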
A549 viability = kills or reduces viability of A549 cells in Nrf2 counter-screen. 390,000 compounds, 0.16% hits. AID 504648. A549 ARE-Fluc cells, CellTiter-Fluor viability, 18-24 h. Potency, µM (doses to about 46 µM), for the others: at the top dose activity change, negative = cytotoxicity, most hits filed as inhibitors; further: on the % scale 0 is the no-effect control and ±100 the full control effect
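A549 ARE_Fluc cells in 5% FBS OPTI-MEM were exposed to compounds in concentration-response for 18-24 h at 37 deg C. Viability was read by CellTiter-Fluor fluorescence (Ex 405/Em 525) after 30 min, before the luciferase read.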
HepG2 tox = counter-screen for TGF-b inhibitors: cytotoxicity in HepG2 cells; 410,000 compounds, 0.76% hits; Potency, µM (doses to about 46.1 µM), for the others: top-dose activity change, negative = cytotoxicity, usual class: cytotoxic; AID 588856; HepG2 CAGA-GFP viability, ATP luminescence, 18 h
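CellTiter-Glo luminescence gave cytotoxicity after 18 hours at 37 degrees C. The cells were HepG2 CAGA-GFP in 1% FBS DMEM, stimulated with 500 pg/mL TGF-beta after compound addition. %Activity was normalised to no-cell wells (complete cell-killing) and DMSO (no toxicity), and curves were fitted and classified.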
S2 tox = reduces viability in counter-screen for ATXN expression inhibitors | S2 cells (HEK-293 line with an ATXN2-luciferase reporter) viability, CellTiter-Fluor protease fluorescence, 24 h | Potency, µM (titrated, usually from 56.7 µM), usual class: cytotoxic | 400,000 compounds, 0.49% hits | AID 651635; further: nearly all actives have a fitted effect of over 40% in size
ATXN2 expr inh = inhibitors of ATXN2 expression; HEK-293 ATXN2-luciferase reporter, luminescence, 24 h; Potency, µM (top dose mostly 57 µM), inactives show at the top dose activity change, negative = inhibition, hits mostly inhibitors; 360,000 compounds, 0.72% hits; AID 1745845; further: on the % scale 0 is the no-effect control and ±100 the full control effect; nearly all actives have a fitted effect of over 55% in size
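qHTS (up to 57 uM final) was run with 24 h compound exposure of reporter cells at 37 °C. Each well was multiplexed: SteadyGlo luminescence measured ATXN2-luciferase expression after a fluorogenic Gly-Phe-AFC viability readout (25 uM final).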
Nrf2 block = blocks Nrf2 signaling; Potency, µM (doses to about 46 µM), for inactives: at the highest dose activity change, negative = inhibition, most hits filed as inhibitors; AID 504444; A549 ARE-Fluc reporter, luciferase luminescence, 18-24 h; 360,000 compounds, 2.1% hits; further: on the % scale 0 is the no-effect control and ±100 the full control effect; nearly all actives have a fitted effect of over 60% in size
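Concentration-response testing used A549 ARE_Fluc cells at 5000 cells/well. Following an 18-24 h compound incubation, viability was read by fluorescence (Ex 405/Em 525) and luciferase output by luminescence.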
The depositor's hits bear a star; [ ] = dose if it differs, or a comment. The call rests on the fitted dose curve; in most records, active means well fitted curve in the direction sought with a large enough effect; inconclusive means small, poorly fitted or top-dose-only effect, or another doubt; inactive means no such curve, though single readings can be large; an effect the other way counts as inactive or inconclusive. Potency means the concentration at half of the fitted maximal effect.

What do the screens show for `CC(CNC(=O)c1cc(COc2ccc3ncccc3c2)on1)c1ccccc1` (stereo unspecified)?
TGFb inhibitor: inconclusive; A549 viability: -16%; HepG2 tox: -28%; ATXN2 expr inh: inconclusive; Nrf2 block: 15µM*

How did O=C(C[C@H]1C/C=C\C[C@@H](Cc2ccc(F)cc2)C(=O)O[C@H](c2ccccc2)CNC1=O)N[C@@H](CO)Cc1ccccc1 do in these assays?
TGFb inhibitor: -5%; A549 viability: -3%; HepG2 tox: 0%; S2 tox: inactive; ATXN2 expr inh: 11%; Nrf2 block: -4%

What do the screens show for `COc1ccc(-c2csc(N3CCN(C(=O)c4ccco4)CC3)n2)cc1`?
TGFb inhibitor: -9%; A549 viability: -4%; HepG2 tox: -40%; S2 tox: inactive; ATXN2 expr inh: inconclusive; Nrf2 block: -17%

What do the screens show for `CNC(=S)N1CCN(c2nc(-c3ccc(F)cc3)cs2)CC1`?
TGFb inhibitor: inconclusive; A549 viability: 0%; HepG2 tox: -50%; S2 tox: inactive; Nrf2 block: inconclusive

How did CN1CCN(Cc2nc3ccccc3c(=O)n2Cc2nc(-c3ccc([N+](=O)[O-])cc3)cs2)CC1 do in these assays?
TGFb inhibitor: 16µM*; A549 viability: -6%; HepG2 tox: 11µM*; S2 tox: inconclusive; ATXN2 expr inh: inconclusive; Nrf2 block: 11%

What do the screens show for `O=C(NCc1ccc2c(c1)OCO2)c1cccc(S(=O)(=O)N2CCCCC2)c1`?
TGFb inhibitor: 2%; A549 viability: -9%; HepG2 tox: 4%; S2 tox: inactive; ATXN2 expr inh: -7%; Nrf2 block: 15µM*

How did O=C1N[C@H](Cc2ccccc2)COC(=O)[C@@H](Cc2ccc(F)cc2)CC/C=C/C[C@H]1CC(=O)N(CCO)Cc1ccccc1 do in these assays?
TGFb inhibitor: inconclusive; A549 viability: inconclusive; HepG2 tox: -6%; S2 tox: inconclusive; ATXN2 expr inh: inconclusive; Nrf2 block: inconclusive

How did Cc1cccc(OCc2nnc(SCC(=O)N3CCN(c4ccccc4)CC3)o2)c1C do in these assays?
TGFb inhibitor: 13%; A549 viability: -7%; HepG2 tox: -1%; S2 tox: inactive; ATXN2 expr inh: -14%; Nrf2 block: inconclusive

What do the screens show for `CO/N=C/c1ccc(N2CCN(C(=O)c3cccc(C(F)(F)F)c3)CC2)c([N+](=O)[O-])c1`?
TGFb inhibitor: inconclusive; A549 viability: inconclusive; HepG2 tox: 2%; S2 tox: inactive; ATXN2 expr inh: -23%; Nrf2 block: inconclusive

What do the screens show for `CCOc1ccc(NC(=O)CSc2ccc(-c3ccccn3)nn2)cc1`?
TGFb inhibitor: -1%; A549 viability: 1%; HepG2 tox: -5%; S2 tox: inactive; ATXN2 expr inh: -25%; Nrf2 block: -7%

Results for O=C(Nc1nccs1)C1CCN(S(=O)(=O)c2c(Cl)cccc2Cl)CC1 ?
TGFb inhibitor: inconclusive; A549 viability: -12%; HepG2 tox: -19%; S2 tox: inactive; ATXN2 expr inh: -9%; Nrf2 block: 16µM*

How did O=C(O)C1=C[C@@H](c2coc3ccccc3c2=O)C[C@@H](OCCCCO)O1 do in these assays?
TGFb inhibitor: -4%; A549 viability: 8%; HepG2 tox: -1%; S2 tox: inactive; ATXN2 expr inh: 2%; Nrf2 block: inconclusive

Results for COc1ccc(C(=O)N2CCN(c3nc4ccccc4o3)CC2)cc1OC ?
TGFb inhibitor: -15%; A549 viability: 2%; HepG2 tox: -22%; S2 tox: inactive; ATXN2 expr inh: inconclusive; Nrf2 block: 18µM*

How did CN(C)C(=S)N=c1ssc(=S)n1Cc1cccnc1 do in these assays?
TGFb inhibitor: 3.2µM*; A549 viability: -3%; HepG2 tox: -45%; S2 tox: inactive; ATXN2 expr inh: -30%; Nrf2 block: 2%

Results for CCOC(=O)C1CCN(CC(C)(C)NS(=O)(=O)c2ccc(C)cc2)CC1 ?
TGFb inhibitor: 17%; A549 viability: 1%; HepG2 tox: 3%; S2 tox: inactive; ATXN2 expr inh: -11%; Nrf2 block: -2%

Results for N#Cc1cc2c(nc1SCc1ccncc1)CCC2 ?
TGFb inhibitor: 13µM*; A549 viability: 2%; HepG2 tox: -39%; S2 tox: inactive; ATXN2 expr inh: 27%; Nrf2 block: -17%

How did CC[C@@H]1CC=C[C@H]2[C@H]1C(=O)N(Cc1ccccc1)[C@H]2c1ccoc1 do in these assays?
TGFb inhibitor: 13µM*; A549 viability: -20%; HepG2 tox: -33%; ATXN2 expr inh: inconclusive; Nrf2 block: -14%

How did CC(C)S(=O)(=O)c1oc(-c2cccs2)nc1S(=O)(=O)c1ccc(F)cc1 do in these assays?
TGFb inhibitor: 2.5µM*; A549 viability: inconclusive; HepG2 tox: 3.5µM*; Nrf2 block: 18µM*

What do the screens show for `CC(=O)Nc1ccc(C(=O)OCC(=O)c2ccc(C)c([N+](=O)[O-])c2)cc1`?
TGFb inhibitor: 13%; A549 viability: 2%; HepG2 tox: -4%; S2 tox: inactive; ATXN2 expr inh: -5%; Nrf2 block: -17%

Results for NNC(=O)c1cc(-c2ccc(N)cc2)nc2ccc(Br)cc12 ?
TGFb inhibitor: inconclusive; A549 viability: -24%; HepG2 tox: -114%; S2 tox: inactive; Nrf2 block: -14%

Results for CCC1CN(C(=O)N2CCC(C(=O)NCc3cccc(C)c3)CC2)c2ccccc2O1 (stereo unspecified) ?
TGFb inhibitor: -11%; A549 viability: -4%; HepG2 tox: -2%; Nrf2 block: -6%

What do the screens show for `O=C(NCc1ccccc1F)c1ccc2c(c1)OCO2`?
TGFb inhibitor: 0%; A549 viability: 0%; HepG2 tox: 4%; S2 tox: inactive; ATXN2 expr inh: 11%; Nrf2 block: 0%

How did COc1ccc(NC(=O)CCS(=O)(=O)c2ccc(Br)s2)cc1 do in these assays?
TGFb inhibitor: 2%; A549 viability: -1%; HepG2 tox: 6%; S2 tox: inactive; ATXN2 expr inh: 0%; Nrf2 block: -24%

How did C[N+](C)(C)CCC(=O)N1C/C(=C/c2ccccc2)C(=O)/C(=C\c2ccccc2)C1 do in these assays?
TGFb inhibitor: 7.9µM*; A549 viability: -3%; HepG2 tox: -100%; ATXN2 expr inh: 8.4µM*; Nrf2 block: 9%

How did Cc1cc2[nH]c3c4ccccc4nc(C)c3c2cc1C do in these assays?
TGFb inhibitor: 13µM*; A549 viability: inconclusive; HepG2 tox: 18µM*; ATXN2 expr inh: inconclusive; Nrf2 block: inconclusive
